# In all, about 52,000 compounds went through this assay and about 1,700 (3.3%) were called active. Many of the other results were omitted from the sample, so actives are more common in it than they were. A number with no mark means an inactive call. Cut-off read from the data, not from the text of the source: active = survival mostly below about 52% (no sharp cut-off); inactive = mostly above about 56%.
# System: Wild type
# Assay: S. aureus survival, RN4220 and DeltatarO strains – OD600, teichoic acid synthesis inhibitors, primary screen (AID 463173)
# Settings: S. aureus RN4220 wild type/DeltatarO growth, OD600, 18 h, hits give low values, screened at 18.75 µg/mL (by protocol)
row,SMILES,survival
1,Cc1cccc(NC(=O)CSC2=Nc3ccccc3C3=NC(CC(=O)NCc4cccs4)C(=O)N23)c1 (configuration not stated),81%
2,COC(=O)c1cc2occc2n1Cc1cccc(C)c1,-1% (active)
3,COc1cc2c(cc1OC)n(CC(=O)c1cc(C)ccc1C)c(=O)n1nc(CCn3nc(C)cc3C)nc21,71%
4,Cc1ccc2nc(Nc3cccc(Cl)c3C)c(-n3nc(C)cc3C)nc2c1,131%
5,COc1ccc(C2c3c(-c4ccccc4O)n[nH]c3C(=O)N2Cc2ccco2)cc1 (configuration not stated),10% (active)
6,Oc1ccc(Br)cc1C1CC(c2ccccc2)=NC(c2ccco2)N1 (configuration not stated),1% (active)
7,COc1ccc(OCCCCn2c(-c3ccc(Cl)cc3)nc3ccccc3c2=O)cc1,38%
8,CC1=C(C(=O)Nc2ccccc2Br)C2(CCC(C)CC2)OC1=O (configuration not stated),83%
9,O=C1CC(CSc2nnnn2-c2ccccc2)=NN1,128%
10,COc1ccc(C)cc1NCc1nnc2n1CCCCC2,-3% (active)
11,CCOc1ccc(CCNC(=O)c2ccc3c(c2)nc2n3CCOC2)cc1OCC,63%
12,COc1ccc(C)c(N2C(=O)CC(N3CCN(c4ccc(F)cc4)CC3)C2=O)c1 (configuration not stated),109%
13,COC(=O)c1cc2occc2n1Cc1nc(-c2ccc(C)cc2)oc1C,48%
14,Cc1ccc2c(CC(=O)N(Cc3ccc(N(C)C)cc3)Cc3ccco3)coc2c1C,70%
15,COc1ccc(CNC(=O)CN2C(=O)COc3ccc(S(=O)(=O)Nc4ccccc4)cc32)cc1,87%
16,Cc1ccc(OCC(=O)OCc2cc(=O)n3nc(C4CCCCC4)sc3n2)cc1C,79%
17,CCOC(=O)c1c(S(=O)(=O)N2CCC(C(=O)Nc3ccc(OCC)cc3)CC2)c(C)n(C)c1C,125%
18,COc1cc2oc(=O)c(CC(=O)N3CCCCC3)c(C)c2cc1Cl,84%
19,CC1=C(c2ccc(C(C)C)cc2)S(=O)(=O)N=C1N1CCC(C(=O)NCc2ccc(C)o2)CC1,63%
20,COc1cc(C2NC(=O)NC(C)=C2C(=O)Nc2cc(C)cc(C)c2)ccc1O (configuration not stated),69%
21,C=Cc1ccc(Cn2c(C(=O)O)c(CNCCc3ccccc3)c3ccc(C)cc32)cc1,69%
22,COc1ccccc1N1CCN(c2ncc3c(n2)CCN(Cc2ccccc2F)C3)CC1,67%
23,Cc1nc(-c2ccc(S(=O)(=O)NCc3ccc(F)cc3)cc2)co1,68%

row,SMILES,survival
1,COc1ccc(N2CCN(C(=O)CCS(=O)(=O)c3cc4c(cc3Cl)NC(=O)CO4)CC2)cc1,85%
2,CC(NC(=O)C(=O)Nc1c2c(nn1-c1ccccc1)CSC2)c1ccccc1 (configuration not stated),55%
3,COc1ccccc1C(=O)Nc1ccc(-c2nc3ccccc3s2)c(C)c1,82%
4,CC1CCN(C(=O)CSc2c3c(nc4cc(Cl)ccc24)CCCC3)CC1,10% (active)
5,CN(C)CCNC(=O)c1ccc(-n2c(-c3ccccc3)cc3c2CCCC3)cc1,29%
6,COCCCNC(=O)C1CCN(c2ncnc3c2nc2n3CCCCC2)CC1,89%
7,CCN(CC)C1=C(C(=O)c2ccccc2)NS(=O)(=O)c2ccccc21,103%
8,CCc1ccc(OCc2nc(-c3ccc(-n4cccc4)cc3)no2)cc1,104%
9,Cc1ccc(CNC(=O)c2c[nH]n3c(=O)c(Cc4ccc(F)cc4Cl)c(C)nc23)cc1,-15% (active)
10,CCSc1nnc2n(-c3ccccc3)c(=O)c3c4c(sc3n12)CCCC4,108%
11,COc1cc(C(=O)N(CCc2ccccc2)C2CC3CCC(C2)N3C)cc(OC)c1OC (configuration not stated),104%
12,CCOC(=O)c1c(-c2ccccc2)csc1NC(=O)c1nc(SCC)ncc1Cl,97%
13,CCN(CC)CCN(C(=O)c1ccc(C(=O)OC)cc1)c1nc2ccc(Cl)cc2s1,-6% (active)
14,COc1ccc(-c2nc3ccccc3n3c(-c4ccccc4)c4c(=O)n(C)c(=O)n(C)c4c23)cc1,80%
15,CC(C)(C)OC(=O)N1CCC(c2c(C(=O)NCCN3CCc4ccccc4C3)cnn2-c2ccc(F)cc2F)CC1,81%
16,N#Cc1c(NC(=O)c2cc3nc(-c4ccc(Br)cc4)cc(C(F)(F)F)n3n2)sc2c1CCCC2,0% (active)
17,O=C(Nc1c(C(=O)N2CCN(c3ccccc3)CC2)oc2ccccc12)c1ccc(Br)o1,81%
18,CCOC(=O)c1noc2ncnc(NCc3ccccc3OC)c12,72%
19,COc1cc(OC)c(NC(=O)CSc2nccn2C)cc1Cl,75%
20,Cc1cccc(Cn2cccc2CNS(=O)(=O)c2ccc(Br)cc2)c1,64%
21,Cc1cc(C)cc(-n2c(SCC(=O)N3CCCC3)nc3c([nH]c4ccccc43)c2=O)c1,69%
22,Cc1ccc2oc(=O)n(CCNC(=O)Nc3ccccc3C)c2c1,119%
23,Cc1ccc(C)c(NC(=O)C(CC(C)C)N2Cc3ccccc3C2=O)c1 (configuration not stated),159%

row,SMILES,survival
1,CC1CCN(CC(=O)N2CCCc3c2c(=O)oc2ccc(OCc4ccccc4)cc32)CC1,86%
2,CCOCN(C(=O)Cn1c(COC)nc2ccccc21)c1c(C)cccc1CC,111%
3,Cc1ccc(NC(=O)C(=O)NCC(c2cccnc2)N2CCN(Cc3ccccc3)CC2)cc1 (configuration not stated),85%
4,Cc1ccc(NCc2cccn2-c2nnc(N3CCCCCC3)s2)cc1,77%
5,COc1ccc(NC(=O)c2nc(S(=O)(=O)Cc3ccc(C)cc3)ncc2Cl)cc1,81%
6,CS(=O)(=O)CC[C@@H](C(=O)NCCc1ccccc1)N1Cc2ccccc2C1=O,90%
7,O=C(c1ccccc1)N1CCC(c2nc3c(nnn3Cc3ccccc3)c(=O)[nH]2)CC1,0% (active)
8,COc1ccc(NC(=O)CSc2nnc(N)s2)cc1,73%
9,COc1ccccc1C(=O)NC1(C(F)(F)F)C(=O)NC(C)=C1C#N (configuration not stated),90%
10,Cc1ccc(C(=O)NC2CC3CCCC(C2)N3C(=O)NC2CCCCC2)cc1 (configuration not stated),101%
11,Cc1ccc(S(=O)(=O)C2(C(=O)Nc3ccc(C)c(Cl)c3)CC2)cc1,4% (active)
12,CCOC(=O)CCNC(=O)N1CCN(S(=O)(=O)c2ccc3c(ccn3C)c2)CC1,113%
13,CCOc1ccc(-c2nonc2NC(=O)c2oc3c(C)c(C)ccc3c2C)cc1OCC,82%
14,COCCNc1c(-c2ccc(N)cc2)nc2ccc(C)cn12,101%
15,CCOC(=O)c1c(C)oc2nc(C)nc(Nc3ccc(C)c(Cl)c3)c12,80%
16,CCOc1ccc(OCC)c(Nc2cc(C)nc3nc(-c4ccco4)nn23)c1,-1% (active)
17,CCOc1ccc(-c2nc(SCC(=O)Nc3cc(F)ccc3F)n3[nH]c(=O)cc3n2)cc1,77%
18,O=C(Nc1ccc2oc(=O)ccc2c1)c1cccc(F)c1,106%
19,COc1ccccc1CCNC(=O)c1ccc2c(c1)c(C)c(C)n2Cc1ccc(Cl)cc1,77%
20,Cc1ccc(-c2cnc(NCc3ccc(C(F)(F)F)cc3)n2C)cc1,-13% (active)
21,COc1ccc2c(c1)CC(NC(=O)Nc1ccc(NC(C)=O)cc1)CO2 (configuration not stated),121%
22,CCc1ccccc1NC(=O)Cn1nnc(C(=O)NCc2cccs2)c1N,96%
23,COc1cccc(-n2c(=O)c3cc(OC)c(OC)cc3n(CC(=O)Nc3ccc(F)cc3)c2=O)c1,73%

row,SMILES,survival
1,CCc1ccc(C(=O)c2cn(CC(=O)Nc3cccc(OC)c3)c3ccc(OC)cc3c2=O)cc1,77%
2,O=C(Nc1ccc(F)cc1)Nc1ccc2snnc2c1,45%
3,O=S(=O)(Nc1cccc(-c2ccc(N3CCCCCC3)nn2)c1)c1ccccc1,1% (active)
4,CCOc1c(Cl)cc(CNc2ccc3[nH]c(=O)[nH]c3c2)cc1OC,88%
5,O=C(COc1ccc(Cl)cc1)NCCc1csc(-c2ccc(F)cc2)n1,73%
6,CCS(=O)(=O)c1ccccc1C(=O)Nc1ccc(-c2nc3ccccc3s2)cc1,77%
7,Cc1ccc(CN(C(=O)COc2cc(C)c(Cl)c(C)c2)c2ccccn2)o1,78%
8,Cc1cn2c(=O)cc(COC(=O)c3cccc(NC(=O)C(C)Oc4ccccc4)c3)nc2s1 (configuration not stated),69%
9,Cc1ccc(C)c(NC(=O)Nc2cccc(-c3cn4cccnc4n3)c2)c1,71%
10,Cc1ccc(C(C)C)c(OCC(=O)Nc2cccc(-c3nc4ncccc4o3)c2)c1,2% (active)
11,COc1ccc(C2=C(Nc3ccc(C)c(C)c3)c3ccccc3C2=O)cc1,90%
12,COc1ccc(C2C=C(c3ccccc3)Nc3nc(NS(=O)(=O)c4ccc(Cl)cc4)nn32)cc1 (configuration not stated),0% (active)
13,COc1ccc(CNC(=O)CN2C(=O)CCn3nc(-c4cn(C)c5ccccc45)cc32)cc1,80%
14,CC(C)NS(=O)(=O)c1ccc(OCC(=O)N2CCN(c3ccccc3F)CC2)cc1,89%
15,CCN(C(=O)c1sc2nc3n(c(=O)c2c1C)CCCCC3)c1ccc(OC)cc1,83%
16,CCCCN(CC)Cc1ccc(CNS(=O)(=O)c2cc3c(cc2Cl)NC(=O)CO3)o1,-3% (active)
17,Cc1ccc(OCCCC(=O)Nc2sc3c(c2C(N)=O)CCCC3)cc1,57%
18,Cc1cccc(NC(=O)Cn2nnc(C(=O)NCc3cccs3)c2N)c1,89%
19,CCc1cccc(C)c1NC(=O)CN1CCCN(Cc2ccccc2Cl)S1(=O)=O,14% (active)
20,Cc1cccc2c1-c1sc(C(=O)N(C)c3cccc(C(F)(F)F)c3)cc1CO2,24%
21,CCCCCNC(=O)c1ccc2c(c1)ncn2-c1cccc(C)c1,-3% (active)
22,COc1ccccc1-c1nnc(SCC(=O)c2ccc(F)cc2)n1-c1ccccc1,0% (active)
23,COC(=O)c1ccccc1NC(=O)c1cnc2c(-c3cccc(C)c3)c(C)nn2c1C,133%

# From PubChem BioAssay AID463173 (ICCB-Longwood Screening Facility, Harvard Medical School, 2010)
